Results on 16 molecules are retold here after PubChem BioAssay AID1259240 (Keith Lab, Institute of Cancer Science, University of …, 2017).

A number with no mark means an inactive call. The source made the active and inactive calls. Cut-off read from the data, not from the text of the source: active = fold change mostly below about -2 (no sharp cut-off); inactive = mostly above about -1.8.

The test in a line: modulation of TERT promoter-driven luciferase – cell-based, luciferase reporter, human, primary screen (AID 1259240). As to conditions: A2780 TERT promoter luciferase reporter, 16 h; at 20 µM, fold versus average of vehicle-only wells.
For `Cc1csc(NC(=O)C2CCCN(S(=O)(=O)c3c(C)[nH]c(=O)[nH]c3=O)C2)n1` (stereo unspecified), the fold change is -1.1. `CC1CCN(S(=O)(=O)c2ccc3c(c2)N(CC(=O)NCCN2CCCC2)C(=O)CO3)CC1`: the fold change was -1.01.

Consider `CCOP(=O)(OCC)C(Nc1ccccc1)c1ccco1` (stereo unspecified), for which the fold change is 1.02.

As to `O=C(CC1(O)C(=O)Nc2ccc(Br)cc21)c1cccs1` (stereo unspecified), the fold change was -6.1 (active). With `COc1nc(OCCNS(=O)(=O)c2ccc(C)cc2)nc(N(C)C)n1`, the fold change was -1.19. The result for `O=C(Nc1ccc(C(F)(F)F)cc1)C1CCCN1S(=O)(=O)c1cccc2nsnc12` (stereo unspecified) reads -1.19.

On to `O=C(O)CCN1C(=O)c2ccccc2S1(=O)=O`, for which the fold change is -1.2. For `O=C(c1cnc2ccccc2n1)N1CCn2c(nc3ccccc32)C1`, the fold change is 1.4. Consider `Cc1ccn2cc(-c3cccc(S(=O)(=O)N4CC(C)OC(C)C4)c3)nc2c1` (stereo unspecified), for which the fold change was -1.09.

As for `COCCCNc1nc2c(-c3ccccc3)nnn2c2ccccc12`, the fold change was 1.02.

As to `O=c1/c(=C/c2ccco2)sc2nc(-c3ccco3)nn12`, the fold change is -1.71. The result for `COc1ccc(C(=O)CSc2nnc(Cc3cc(=O)[nH]c(=O)[nH]3)n2-c2ccc(Cl)cc2)cc1` reads -1.34. The value for `O=C(CSc1ncnc2ccccc12)N1CCc2ccccc21` was 1.26; that for `COC(=O)c1ccc(C2NC(=O)c3n[nH]c(C)c32)cc1` (stereo unspecified) was -1.08.

On to `CC(CC(=O)Nc1nccs1)CC1=NS(=O)(=O)c2ccccc2N1` (stereo unspecified), for which the fold change was -1.22. `Cc1ccc(S(=O)(=O)NCCOc2nc(N(C)C)nc(N3CCOCC3)n2)cc1`: the fold change was -1.03.
